This is part of a sample that, as a whole, favours compounds with a hit. Of some 83,000 tested, about 20% had one in any assay.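 Activity criterion: percent growth below 10, measured after cells in 96-well plates were exposed to a single compound concentration for 48 hours.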 Unmarked numbers belong to inactive results. Calls of active or inactive are those of the source.

This test deals with MDA-MB-468 breast. Nature of the test: NCI-60 one-dose screen, 48 h (100 = growth as untreated, 0 = no growth, -100 = all killed). The conditions noted are these: 10 µM unless noted.
Turning to `OCCOc1c(Cl)cc(Cl)cc1Cl`, the growth was 127%. `O=C1NCC(c2cc3ccccc3[nH]c2=O)Nc2ccccc21` (stereo not given): the growth was 97.5%. Regarding `CC1CCC(C(C)(C)[N+](C)(C)C)CC1` (stereo not given), the growth was 120%.

`FC(F)(F)c1cc(CNc2ncc(Br)c(Cl)n2)cc(C(F)(F)F)c1`: the growth is 93.2%. `COc1cc(Cn2ncc3ccc(NC(=O)c4cc5ccccc5oc4=N)cc32)cc(OC)c1OC`: the growth is 36.8%. On to `COc1ccc2nc(-c3ccc(Cl)cc3)cc(C(=O)N3N=C(c4ccc(N)cc4)CC3c3ccccc3)c2c1` (stereo not given), for which the growth was 30.9%. Regarding `CCOC(=O)CCCCCCCCC(=O)OCC`, the growth is 104%.

As for `COc1cc(-c2cc(-c3ccc(Nc4ncnc5cc(Cl)ccc45)cc3)nc(N3CCN(C)CC3)n2)cc(OC)c1OC`, the growth was 105%.

Consider `COc1ccccc1C(=O)/C=C/c1cc2cccc(OC)c2[nH]c1=O`, for which the growth is -43.9% (active).

As for `O=[N+]([O-])c1ccc(NC(=S)NNC(=S)Nc2ccc(Br)cc2)cc1`, the growth was 82.5%. With `O=C(CCCCCCN1CC(=O)N2[C@@H](c3cccc(Br)c3)c3[nH]c4ccccc4c3C[C@H]2C1=O)NO`, the growth is 28.1%. Take `N=C(N)c1ccc(-c2ccc(-c3ccc4ccccc4c3)s2)cc1`: the growth is 101%. The figure for `CC(=O)Oc1ccc(C2(c3ccc(OC(C)=O)cc3)C(=O)Nc3ccccc32)cc1` is 46.2%; for `CC(C)[C@@H]1CC[C@@H]2[C@@H]1[C@H](OC(=O)/C=C/c1ccccc1)[C@]1(C(C)C)C[C@@H](OC(=O)CO)[C@@]2(C)O1` it is 113%; for `CCCCOc1ccc(S(=O)(=O)N2CCN(c3nc(C)cc(N4CCOCC4)n3)CC2)cc1` it is 34.8%.

Take `CCOC(=O)C1(CC(C)C)CCOC1=O` (stereo not given): the growth is 99.7%. The figure for `N=C(N)c1ccc(-c2ccc(-c3ccccc3)s2)s1` is -94.5% (active). For the compound `COC1=CC(=O)C[C@@H](C)[C@]12Oc1c(Cl)c(OC)cc(OC)c1C2=O`, the growth is 76.8%. With `OCc1cnccc1NCCCCOc1ccc(Oc2ccccc2)cc1` the figure was 30.5%. For the compound `CCOC(=O)NNc1cccc(Cl)c1`, the growth is 98.2%. On to `COC(=O)c1nc(-c2ccccc2)oc1S(=O)(=O)N1CCCC(C)C1` (stereo not given), for which the growth is 29.2%. As to `CN(C)c1ccc(/C=C/C=N/NC(=O)c2cc(O)c(O)c(O)c2)cc1`, the growth is 89.1%. With `Nc1ccccc1NC(=O)c1ccc(CSc2nc(N3CCOCC3)c3cccn3n2)cc1`, the growth was -11.1% (active). With `CC1(C)CC(=O)C2=C(C1)OC(C(=O)c1ccccc1)C2c1cccc(Oc2ccccc2)c1` (stereo not given), the growth is 33%.

On to `COc1ccc(/C=C/C(=O)/C=C(/C=C/c2ccc(OC)c(OC)c2)OB(F)F)cc1OC`, for which the growth was 45.6%. As to `COC(=O)c1ccc(C(C)C)cc1`, the growth was 110%.

Consider `CS(=O)(=O)N1CCN(Cc2cc3nc(-c4cccc5[nH]ncc45)nc(N4CCOCC4)c3s2)CC1`, for which the growth was -19.6% (active). Take `CCCC(=O)Oc1ccc2ccccc2c1`: the growth was 94%.

Turning to `Cc1cc2c(C(C)C)c(O)c(O)c(/C=N/O)c2c(O)c1-c1c(C)cc2c(C(C)C)c(O)c(O)c(/C=N/O)c2c1O`, the growth was 20.9%. As for `O=[N+]([O-])c1cccc(-c2nc3sccn3c2-c2ccnc(NCCCNS(=O)(=O)c3ccc(F)cc3)n2)c1`, the growth is -8.54% (active).

Consider `CC/C(=C/c1cc(OC)ccc1O)c1ccc2cc(OC)ccc2[o+]1`, for which the growth is 45.8%. As to `O=C1Nc2ccc(C(=O)O)c(O)c2C1=O`, the growth is 108%. On to `CC1(COc2ccc3c(c2)ncn3-c2ccc3cccc(N4CCC(N)CC4)c3n2)COC1`, for which the growth is -20.6% (active). As to `CC/C(=C(\c1ccc(O)cc1)c1ccc(OCCN(C)CCN(C)C(=O)CCCCC(=O)c2c(C)[nH]c(/C=C3\N=C(c4ccc[nH]4)C=C3OC)c2C)cc1)c1ccccc1`, the growth was 80%. On to `COc1ccc2c(c1)c(-c1nc(-c3c[nH]c4c(Cl)nccc34)cs1)cn2C`, for which the growth was -23% (active). Turning to `COc1cccc(/C=C2\Oc3cc(OCCCN4CCCC4)ccc3C2=O)c1OC`, the growth is 93.2%. As to `CC(=O)c1ccc(NS(=O)(=O)c2cccc(C(=O)Nc3ccc(Br)cc3)c2)cc1`, the growth is 15.3% [25 µM]. Regarding `Nc1no[n+]([O-])c1-c1nnc2c(n1)-c1ccccc1C2=O`, the growth was 41.5%. As for `CC(C)c1ccc(C(=O)Nc2nc3ccc(O)cc3s2)cc1`, the growth was 2.85% (active).

Turning to `NC1=NC(c2ccc(Cl)cc2)C2=C(N1)/C(=C/c1ccc(Cl)cc1)CCC2` (stereo not given), the growth was 62.2%.

(Values after PubChem BioAssay (NCI).)
